What all share (experiment): NCI-60 one-dose screen, 48 h (100 = growth as untreated, 0 = no growth, -100 = all killed)
Common to all, as to conditions: 10 µM unless noted

In test [1] the test system is DU-145 prostate.
Test [2] has as its system K-562 leukemia.
Test [3] deals with MALME-3M melanoma.
Test [4] deals with MDA-MB-231 breast.
The test system of test [5] is RXF 393 renal.
The subject of test [6] is SF-268 CNS.
Test [7] deals with SF-295 CNS.
The test system of test [8] is SF-539 CNS.
Test [9] has as its system UACC-257 melanoma.
The subject of test [10] is M14 melanoma.
Test [11] deals with HCT-15 colon.
Test [12] deals with HT29 colon.
Test [13] concerns SNB-75 CNS.
Test [14] concerns SNB-19 CNS.
Test [15] concerns U251 CNS.
The subject of test [16] is PC-3 prostate.
Test [17] concerns SK-MEL-5 melanoma.
Test [18] deals with UACC-62 melanoma.
In test [19] the test system is LOX IMVI melanoma.
Test [20] has as its system SK-MEL-28 melanoma.

Among the data in PubChem BioAssay (NCI) are growth values, retold here.

About 83,000 compounds went through this panel and 20% of them were active in at least one assay; those are over-represented in the sample as a whole.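 96-well plates, one dose, 48 hours. Percent growth reported; active if below 10.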 A number with no mark means an inactive call. The source made the active and inactive calls.

As for `O=C(OCc1ccc2c(Cl)cc(Cl)c(O)c2n1)n1cncn1`, the growth in test [1] was 38.7%; in test [2], 18.2%; in test [3], 33%; in [4], 59.6%; in [5] it was 45.9%; in test [6], 24.1%. For the same compound, the growth in [7] was 20%; in test [8], 15.7%; in [9] it was 41.2%; in test [10], 20.4%; in [11], 19.3%; in test [12] it was 72.6%. Also, the growth is 44.9% in [13]; 30.5% in [14]; 16.3% in [15]; 42.5% in [16]; 15.4% in test [17]; -3.18% (active) in test [18]. In addition, the growth in [19] was 9.57% (active); in test [20], 35.5%.
For `Cn1cc(-c2csc(-c3c[nH]c4ccc(Br)cc34)n2)c2cnccc21`, the growth in test [1] was -91.7% (active); in test [2], -53.8% (active); in test [3], -88.7% (active); in test [4], -81.4% (active); in [5], -94.9% (active); in test [6] it was -75.5% (active). Moreover, the growth in test [7] is -86.6% (active); in [8], -96.4% (active); in [9], -50.2% (active); in test [10] it was -81.7% (active); in test [11] it was -78.9% (active); in [12] it was -70% (active). The growth was -95.8% (active) in test [13]; -85.5% (active) in test [14]; -85.8% (active) in test [15]; -79.5% (active) in [16]; -67.7% (active) in test [17]; -90.6% (active) in test [18]. For the same compound, the growth in test [19] was -92.7% (active); in [20], -93.6% (active).
For `CN1C(=O)N(C)C2Nn3c(s/c(=C\c4ccc(C(F)(F)F)cc4)c3=O)=NC21` (stereo not given), the growth is 109% in test [1]; 93.3% in test [2]; 107% in test [3]; 91.7% in test [4]; 95.7% in [5]; 96.9% in test [6]. Also, the growth was 101% in test [7]; 97.3% in test [8]; 111% in test [9]; 110% in test [10]; 93.9% in test [11]; 109% in test [12]. Besides, the growth in test [13] is 82.2%; in [14] it was 95.2%; in [15] it was 93.2%; in test [16] it was 104%; in test [17], 99.5%; in test [18], 89.7%. The growth is 95.7% in [19] and 103% in test [20].
As to `CC1(C)CC[C@]2(c3nnc(-c4ccncc4)o3)CC[C@H]3C(=CC[C@H]4[C@@]3(C)CC[C@H]3C(C)(C)C(=O)CC[C@]43C)[C@@H]2C1`, the growth in test [1] is 86.3%; in test [2], 40.8%; in [3], 86.9%; in [4], 72.8%; in test [5], 79%; in test [6], 81.4%. For the same compound, the growth in [7] was 89.7%; in test [8], 76.3%; in [9] it was 70.6%; in [10] it was 84%; in test [11], 61.1%; in test [12], 50.9%. The growth in test [13] was 68.3%; in test [14], 74%; in test [15], 62.4%; in test [16], 25.1%; in test [17], 62.4%; in [18], 54.7%. Besides, the results for the growth in [19] and in [20] were 57.4% and 87.5%, respectively.
Regarding `N=C(N)c1ccc(-c2ccc(-c3ccc(Cl)cc3)s2)nc1`, the growth in [1] is -94.8% (active); in test [2] it was -45.1% (active); in test [3], 87.3%; in [4], -47% (active); in [5], 60.1%; in [6], 57.6%. Further, the growth in test [7] was 27.1%; in test [8], -55.2% (active); in test [9], 82.3%; in [10], 17.9%; in test [11], -78.1% (active); in [12] it was -38.1% (active). The growth in test [13] was 95.8%; in test [14] it was 49.9%; in test [15], -68.1% (active); in test [16], -75.3% (active); in [17], 82.8%; in [18] it was 89.9%. In addition, the growth in test [19] is -89% (active); in [20], 108%.
As for `CCc1n(Cc2ccc3ccccc3c2)cc[n+]1Cc1ccc2ccccc2c1`, the growth in test [1] is 23.8%; in [2], 8.91% (active); in test [3], -21.9% (active); in test [4] it was -18.9% (active); in [5] it was 1.07% (active); in test [6] it was 12.5%. Also, the growth in test [7] was 6.3% (active); in test [8] it was 12.6%; in [9], -38.2% (active); in [10], -9.48% (active); in [11] it was 70.1%; in test [12] it was -32.2% (active). The growth was -5.96% (active) in test [13]; 5.41% (active) in test [14]; 4.23% (active) in test [15]; 2.65% (active) in [16]; -93.3% (active) in test [17]; -43.1% (active) in [18]. Besides, the growth in test [19] was 1.9% (active); in [20], 2.03% (active).
As to `CS(=O)(=O)c1cccc(-c2c(-c3cccc(OS(N)(=O)=O)c3)nc3sccn23)c1`, the growth was 113% in [1]; 100% in test [2]; 102% in test [3]; 93% in test [4]; 107% in [5]; 101% in test [6]. The growth in test [7] is 98.3%; in test [8], 93.5%; in test [9], 106%; in test [10], 105%; in test [11], 104%; in [12], 107%. Besides, the growth in test [13] is 70.8%; in test [14], 97.5%; in [15] it was 100%; in [16] it was 106%; in [17], 96.6%; in test [18], 94%. Besides, the growth in test [19] was 95.6%; in test [20] it was 112%.
On to `C=C1C(=O)O[C@H]2[C@H]1CC/C(COC(=O)NCc1cc[nH]c1)=C\CC[C@@]1(C)O[C@@H]21`, for which the growth is 12.4% in test [1]; 16.6% in test [2]; 84.2% in [3]; 35.4% in test [4]; 31.1% in [5]; 64.9% in [6]. Also, the growth in [7] was 83.5%; in test [8], 50.8%; in [9] it was 59.1%; in test [10] it was 32.7%; in [11], 24.6%; in [12] it was 42.6%. The growth in [13] was 70.4%; in test [14], 83.2%; in test [15], 68.2%; in test [16] it was 51.7%; in [17], 91.2%; in test [18], 39.6%. Besides, the figures for the growth in test [19] and in test [20] were 32.3% and 54.6%, respectively.
